For three compounds, outcome and AC50 results are on record in PubChem BioAssay (EPA / NIEHS).

The source made the active and inactive calls. Rule for the calls: active = hit-call score of the fitted dose curve at least 0.9, where 1 is the maximum; inactive = score below 0.9.

What all share (conditions): mRNA level, 48 h; actives raise or lower the signal
Read-out in assay [1]: Insulin Like Growth Factor 1 (IGF1), IGF1 (gene 3479)
Briefly: LTEA_HepaRG_IGF1: Life Technologies and Expression Analysis (LTEA) Assay for Insulin Like Growth Factor 1 (IGF1) using HepaRG (AID 2283506). The method, boiled down:
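Endpoint: IGF1 mRNA change by qRT-PCR, housekeeping-normalized, fitted bidirectionally relative to 0.5% DMSO vehicle. Human HepaRG cells were treated 48 h in serum-free induction medium, eight half-log concentrations topping at 100 uM.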

Read-out in assay [2]: Intercellular Adhesion Molecule 1 (ICAM1), ICAM1 (gene 3383)
The assay can be described thus: LTEA_HepaRG_ICAM1: Life Technologies and Expression Analysis (LTEA) Assay for Intercellular Adhesion Molecule 1 (ICAM1) using HepaRG (AID 2283507). The gist of the method: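 Readout is qRT-PCR mRNA level, normalized to three housekeeping genes and fitted bidirectionally against 0.5% DMSO vehicle. Human HepaRG cultures received compound for 48 h, top concentration 100 uM with half-log dilutions.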

Read-out in assay [3]: Insulin-like growth factor-binding protein 1 (IGFBP1), IGFBP1 (gene 3484)
The assay can be described thus: LTEA_HepaRG_IGFBP1: Life Technologies and Expression Analysis (LTEA) Assay for Insulin-like growth factor-binding protein 1 (IGFBP1) using HepaRG (AID 2283508). The gist of the method:
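Thawed HepaRG cells are plated for 48 h, switched to serum-free induction medium, then dosed in duplicate for another 48 h (100 uM top, half-log steps). Lysates in RLT go to qRT-PCR, and gain or loss of signal is fitted relative to vehicle.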

Read-out in assay [4]: Interleukin 6 Receptor (IL6R), IL6R (gene 3570)
Briefly: LTEA_HepaRG_IL6R: Life Technologies and Expression Analysis (LTEA) Assay for Interleukin 6 Receptor (IL6R) using HepaRG (AID 2283510). The method, boiled down: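 In this HepaRG screen, test chemicals act on cells for 48 h at up to 100 uM (eight half-log points, duplicate wells). IL6R expression is quantified by qRT-PCR after normalization to ACTB, GAPDH and POLR2A, with DMSO as baseline.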

Read-out in assay [5]: Potassium channel subfamily K member 1 (KCNK1), KCNK1 (gene 3775)
Briefly: LTEA_HepaRG_KCNK1: Life Technologies and Expression Analysis (LTEA) Assay for Potassium channel subfamily K member 1 (KCNK1) using HepaRG (AID 2283511). The method, boiled down:
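Human HepaRG cultures receive test chemicals for 48 h in 0.5% DMSO, top concentration 100 uM with half-log dilutions. Induction or suppression of KCNK1 mRNA relative to DMSO is derived by bidirectional fitting of qRT-PCR data.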

Read-out in assay [6]: Keratin 19 (KRT19), KRT19 (gene 3880)
The assay can be described thus: LTEA_HepaRG_KRT19: Life Technologies and Expression Analysis (LTEA) Assay for Keratin 19 (KRT19) using HepaRG (AID 2283512). The method, boiled down:
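KRT19 transcript levels, measured by Fluidigm qRT-PCR against three housekeeping genes, are fitted for gain or loss of signal relative to DMSO. Human HepaRG cells receive test chemicals (top 100 uM, half-log steps, 0.5% DMSO) for 48 hours.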

Read-out in assay [7]: JUN Transcription Factor, JUN (gene 3725)
The assay can be described thus: LTEA_HepaRG_JUN: Life Technologies and Expression Analysis (LTEA) Assay for JUN Transcription Factor using HepaRG (AID 2283513). The method, boiled down:
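Gene-expression endpoint: JUN mRNA (qRT-PCR, normalized to three reference genes) in HepaRG cultures treated 48 h with chemicals, duplicate wells, 100 uM maximum with half-log dilutions; bidirectional fitting relative to 0.5% DMSO.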

Read-out in assay [8]: Lipase C (LIPC), LIPC (gene 3990)
Briefly: LTEA_HepaRG_LIPC: Life Technologies and Expression Analysis (LTEA) Assay for Lipase C (LIPC) using HepaRG (AID 2283514). The gist of the method: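 In this multiplexed gene-expression screen, human HepaRG cultures received test chemicals for 48 h across eight concentrations with 100 uM highest, in duplicate. Values reflect LIPC mRNA induction or suppression versus DMSO vehicle, from normalized qRT-PCR.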

Read-out in assay [9]: Lipoprotein lipase (LPL), LPL (gene 4023)
Briefly: LTEA_HepaRG_LPL: Life Technologies and Expression Analysis (LTEA) Assay for Lipoprotein lipase (LPL) using HepaRG (AID 2283515). The method, boiled down: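 Concentration-response testing used half-log steps from 100 uM in 0.5% DMSO on human HepaRG cells, 48 h, duplicate wells. Phenobarbital 1 mM served as induction control; LPL mRNA was normalized to ACTB, GAPDH, POLR2A.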

Read-out in assay [10]: MicroRNA 122 (MIR122), gene 406906
Briefly: LTEA_HepaRG_MIR122: Life Technologies and Expression Analysis (LTEA) Assay for MicroRNA 122 (MIR122) using HepaRG (AID 2283516). Note: the transcript read is the microRNA miR-122. The method, boiled down: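 Changes in transcript abundance, up or down relative to 0.5% DMSO vehicle, were scored after 48 h chemical treatment of HepaRG cells (maximum 100 uM). Quantification used TaqMan qRT-PCR normalized to housekeeping genes.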

Read-out in assay [11]: matrix metalloproteinase-10 (MMP10), MMP10 (gene 4319)
The assay can be described thus: LTEA_HepaRG_MMP10: Life Technologies and Expression Analysis (LTEA) Assay for matrix metalloproteinase-10 (MMP10) using HepaRG (AID 2283517). The gist of the method: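 In differentiated HepaRG cultures kept in 0.5% DMSO, test chemicals act for 48 h over an eight-point range with a top dose of 100 uM. Expression is then quantified by TaqMan RT-PCR against ACTB, GAPDH and POLR2A.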

Read-out in the next assay: MYC, MYC (gene 4609)
Briefly: LTEA_HepaRG_MYC: Life Technologies and Expression Analysis (LTEA) Assay for MYC using HepaRG (AID 2283518). The gist of the method:
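HepaRG, ~100,000 cells/well, collagen I; 48 h plating; serum-free induction medium; 48 h dosing, duplicate, 100 uM top, half-log, 0.5% DMSO; total RNA → qRT-PCR MYC; gain/loss fit vs DMSO.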

Read-out in assay [12]: matrix metalloproteinase-3 (MMP3), MMP3 (gene 4314)
The assay can be described thus: LTEA_HepaRG_MMP3: Life Technologies and Expression Analysis (LTEA) Assay for matrix metalloproteinase-3 (MMP3) using HepaRG (AID 2283519). The gist of the method:
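Human liver HepaRG cultures received chemicals (top concentration 100 uM, 0.5% DMSO) for 48 h in duplicate. MMP3 mRNA induction or loss was then assessed via TaqMan qRT-PCR with housekeeping-gene normalisation.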

Read-out in assay [13]: Paternally Expressed 10 (PEG10), PEG10 (gene 23089)
The assay can be described thus: LTEA_HepaRG_PEG10: Life Technologies and Expression Analysis (LTEA) Assay for Paternally Expressed 10 (PEG10) using HepaRG (AID 2283520).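 For AC50: PEG10 transcript by qRT-PCR normalised to ACTB GAPDH and POLR2A.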 The gist of the method:
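After 48 h exposure of differentiated HepaRG cells (0.5% DMSO vehicle, eight concentrations up to 100 uM, duplicates), PEG10 mRNA was measured by TaqMan qRT-PCR. Values were normalised to endogenous control genes and analysed bidirectionally against vehicle.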

Read-out in assay [14]: Nuclear factor NF-kappa-B p105 subunit (Homo sapiens) (UniProt P19838)
Briefly: LTEA_HepaRG_NFKB1: Life Technologies and Expression Analysis (LTEA) Assay for Nuclear Factor Kappa B Subunit 1 (NFKB1) using HepaRG (AID 2283521).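 Note: differentiated human HepaRG liver cells in serum-free induction medium; TaqMan qRT-PCR transcript normalised to ACTB GAPDH and POLR2A housekeeping genes.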 The method, boiled down:
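HepaRG, 48 h exposure; 8-pt half-log series from 100 uM in 0.5% DMSO; duplicates. Readout: NFKB1 mRNA by qRT-PCR (Fluidigm arrays), housekeeping-normalized. Gain/loss fit vs DMSO baseline.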

Read-out in assay [15]: Protein phosphatase 2A (PPP2R4), PTPA (gene 5524)
The assay can be described thus: LTEA_HepaRG_PPP2R4: Life Technologies and Expression Analysis (LTEA) Assay for Protein phosphatase 2A (PPP2R4) using HepaRG (AID 2283522). The gist of the method: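 Using HepaRG cultures maintained in 0.5% DMSO, chemicals are tested 48 h at up to 100 uM in duplicate. Induction or suppression of PPP2R4 mRNA, measured by qRT-PCR, is fitted bidirectionally against the vehicle baseline.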

Read-out in assay [16]: Phosphatase and tensin (PTEN), PTEN (gene 5728)
The assay can be described thus: LTEA_HepaRG_PTEN: Life Technologies and Expression Analysis (LTEA) Assay for Phosphatase and tensin (PTEN) using HepaRG (AID 2283523). The method, boiled down: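 Expression of PTEN is quantified in the human liver line HepaRG following two days of dosing (top concentration 100 uM, half-log dilutions, 0.5% DMSO). Values derive from bidirectional curve fitting relative to DMSO controls.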

Read-out in assay [17]: solute carrier (SLC22A1), SLC22A1 (gene 6580)
Briefly: LTEA_HepaRG_SLC22A1: Life Technologies and Expression Analysis (LTEA) Assay for solute carrier (SLC22A1) using HepaRG (AID 2283524).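 For AC50: differentiated human HepaRG liver cells in serum-free induction medium; TaqMan qRT-PCR normalized to ACTB GAPDH and POLR2A housekeeping genes.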 The gist of the method: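 Transcript induction or suppression of SLC22A1 in human HepaRG cultures is scored after 48 h chemical treatment, with DMSO (0.5%) as baseline for bidirectional fitting. Concentrations span eight half-log points topping at 100 uM.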

Read-out in assay [18]: Pyruvate Dehydrogenase Kinase 4 (PDK4), PDK4 (gene 5166)
The assay can be described thus: LTEA_HepaRG_PDK4: Life Technologies and Expression Analysis (LTEA) Assay for Pyruvate Dehydrogenase Kinase 4 (PDK4) using HepaRG (AID 2283525). The method, boiled down: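 Eight-point, half-log concentration series (max 100 uM, 0.5% DMSO) applied to differentiated HepaRG cells for 48 h in duplicate. Endpoint: PDK4 mRNA induction or repression by qRT-PCR against DMSO baseline.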

Read-out in assay [19]: Interleukin 6 (IL6), IL6 (gene 3569)
The assay can be described thus: LTEA_HepaRG_IL6: Life Technologies and Expression Analysis (LTEA) Assay for Interleukin 6 (IL6) using HepaRG (AID 2283509). The gist of the method:
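Changes in IL6 mRNA, up or down relative to 0.5% DMSO controls, were derived from concentration-response curves in human HepaRG cells treated for 48 h at up to 100 uM, with ACTB, GAPDH and POLR2A as normalizers.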

Chain of Nuclear factor NF-kappa-B p105 subunit (Homo sapiens) (P19838 whole entry, looked up): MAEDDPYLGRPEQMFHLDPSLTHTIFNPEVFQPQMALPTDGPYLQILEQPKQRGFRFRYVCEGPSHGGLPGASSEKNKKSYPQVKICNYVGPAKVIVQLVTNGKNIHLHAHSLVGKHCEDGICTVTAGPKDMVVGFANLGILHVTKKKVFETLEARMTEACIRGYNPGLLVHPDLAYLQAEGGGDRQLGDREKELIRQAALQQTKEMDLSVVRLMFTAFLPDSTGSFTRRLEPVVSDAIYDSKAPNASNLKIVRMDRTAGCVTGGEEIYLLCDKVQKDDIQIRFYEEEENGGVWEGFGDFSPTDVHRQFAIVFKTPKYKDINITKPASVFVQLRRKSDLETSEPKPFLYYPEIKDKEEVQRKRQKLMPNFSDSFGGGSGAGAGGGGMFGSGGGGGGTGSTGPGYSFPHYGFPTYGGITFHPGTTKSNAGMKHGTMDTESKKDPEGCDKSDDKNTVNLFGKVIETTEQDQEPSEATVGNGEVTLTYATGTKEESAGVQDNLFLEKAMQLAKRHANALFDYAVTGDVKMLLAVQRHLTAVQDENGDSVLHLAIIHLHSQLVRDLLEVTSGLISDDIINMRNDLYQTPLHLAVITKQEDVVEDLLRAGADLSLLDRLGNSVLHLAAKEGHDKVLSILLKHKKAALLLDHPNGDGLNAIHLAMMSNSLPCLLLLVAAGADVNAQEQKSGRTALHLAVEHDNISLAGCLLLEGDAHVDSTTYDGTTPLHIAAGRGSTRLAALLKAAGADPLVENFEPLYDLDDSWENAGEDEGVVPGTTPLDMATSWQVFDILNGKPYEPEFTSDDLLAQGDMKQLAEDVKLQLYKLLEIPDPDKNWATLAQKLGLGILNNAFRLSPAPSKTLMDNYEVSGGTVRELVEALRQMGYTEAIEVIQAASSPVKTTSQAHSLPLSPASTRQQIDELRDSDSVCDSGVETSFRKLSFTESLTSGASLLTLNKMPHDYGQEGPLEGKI

Regarding `COc1ccc(/C=C/S(=O)(=O)NC(=O)c2ccc(C)cc2Cl)cc1`, the compound was called inactive in assay [1], in [2], in [3], in assay [4], in assay [5] and in assay [6]. The outcome in [7] was “inactive”; in [8], “inactive”; in [9], “inactive”; in assay [10] it was “inactive”; in assay [11] it was “inactive”; in the assay with MYC, MYC (gene 4609), “inactive”. Further, the compound was classed as inactive in [12], in assay [14], in assay [16] and in assay [17]. Further, the values for the AC50 in [13], in [15] and in assay [18] were 75.3 µM (active), 110 nM (active) and 6.62 µM (active), respectively.

`Cc1ccc(C)c(O)c1`: the outcome in assay [1], in assay [2], in [3], in [4], in assay [5] and in [6] was inactive. The outcome in assay [7] is “inactive”; in [8], “inactive”; in [9], “inactive”; in assay [10], “inactive”; in assay [11], “inactive”; with MYC, MYC (gene 4609) it was “inactive”. In addition, the compound was called inactive in assay [13], in assay [15], in [16], in [17] and in assay [18].

Regarding `CNS(=O)(=O)c1cc(C(=O)N2CCC(CCN3C4CCC3CC(n3c(C)nc5ccccc53)C4)(c3cccc(F)c3)CC2)c(Cl)cc1F` (stereo not drawn), the AC50 in assay [1] was 16.3 µM (active); in assay [2] it was 26.4 µM (active); in assay [3] it was 30.5 µM (active); in [8], 30.1 µM (active); in assay [9], 18.2 µM (active); in [10] it was 18.8 µM (active). The AC50 with MYC, MYC (gene 4609) is 26.1 µM (active); in assay [13] it was 13.3 µM (active); in assay [17] it was 18.8 µM (active). In addition, the compound was classed as inactive in assay [19], in assay [4], in [5], in assay [7], in [11] and in [14]. The call in assay [15] and in assay [16] was inactive.
